Source: PubChem BioAssay (NCATS)
Results filed as inconclusive are left out. A call without a number means that no potency is given here. Calls of active or inactive are those of the source. Calls come from the whole dose curve; as a rule, active = well fitted curve in the direction sought with a large enough effect; inconclusive = small, poorly fitted or top-dose-only effect, or another doubt; inactive = no such curve, though single readings can be large; an effect the other way counts as inactive or inconclusive.

Test system: not listed separately
Assay: HTS Assay for Allosteric Antagonists of the Human D2 Dopamine Receptor: Hit Validation in HTRF (AID 624455); note: potency is the fitted concentration of half-maximal effect;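 note: stable D1 dopamine receptor cell line scored for blocking the D1 response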
Settings: Cells stably expressing D1 dopamine receptor, inhibition mode; series mostly up to 46.1 µM
How it was run: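 Validation of hits used D1 receptor stably expressed in cells with HTRF detection of response inhibition; origin screen measured calcium flux following EC80 dopamine in a force-coupled, inducible Hek293 Trex D2 cell line.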

Q: For `C[N+]1(C)CCN(c2ccccc2)CC1`, which Potency is on record?
A: Its Potency is “inactive”.

Q: With `CCCn1c(C)c(C(=O)c2ccc3ccccc3c2)c2ccccc21` as the molecule, how does the Potency read?
A: Its Potency is “inactive”.

Q: With `C=CCN1CCc2cccc3c2[C@H]1Cc1ccc(O)c(O)c1-3` as the molecule, how does the Potency read?
A: The Potency was 51.7 nM (active).

Q: With `CCCN(CCC)CCc1c[nH]c2ccc(C(N)=O)cc12` as the molecule, how does the Potency read?
A: The Potency was “inactive”.

Q: With `NCCCP(=O)(O)O` as the molecule, how does the Potency read?
A: Its Potency is “inactive”.

Q: Which Potency does the source give for `Clc1ccc(N2CC3CCC(C2)N3)nn1` here?
A: The Potency was “inactive”.

Q: With `CN1C2CCC1CC(OC(c1ccccc1)c1ccccc1N)C2` (configuration not stated) as the molecule, how does the Potency read?
A: The Potency was “inactive”.

Q: Which Potency does the source give for `CCS(=O)(=O)Nc1cccc(C(=C2CCCCC2)c2cnc[nH]2)c1` here?
A: Its Potency is “inactive”.

Q: Which Potency does the source give for `CN(C(=O)Cc1ccc(Cl)c(Cl)c1)C(CN1CCCC1)c1cccc(OCC(=O)O)c1` (configuration not stated) here?
A: The Potency was “inactive”.

Q: Which Potency does the source give for `Cc1[nH]c2ccc(O)cc2c1CCN` here?
A: Its Potency is “inactive”.

Q: With `OCc1cnc[nH]1` as the molecule, how does the Potency read?
A: Its Potency is “inactive”.

Q: For `CC(C)[C@@]1(NC(=O)[C@@H]2C[C@@H]3c4cccc5[nH]cc(c45)C[C@H]3N(C)C2)O[C@@]2(O)[C@@H]3CCCN3C(=O)[C@H](Cc3ccccc3)N2C1=O`, which Potency is on record?
A: Its Potency is 51.7 nM (active).

Q: With `C[C@H](Cc1ccc2c(c1)OC(C(=O)O)(C(=O)O)O2)NC[C@H](O)c1cccc(Cl)c1` as the molecule, how does the Potency read?
A: Its Potency is “inactive”.

Q: Which Potency does the source give for `CCCN1CCc2cc(O)cc3c2[C@H]1Cc1ccc(O)c(O)c1-3` here?
A: Its Potency is 65.1 nM (active).

Q: Which Potency does the source give for `CCNC(=O)[C@H]1O[C@@H](n2cnc3c(N)ncnc32)[C@H](O)[C@@H]1O` here?
A: The Potency was “inactive”.

Q: Which Potency does the source give for `Ic1ccccc1CNC1C2CCN(CC2)C1C(c1ccccc1)c1ccccc1` (configuration not stated) here?
A: Its Potency is “inactive”.

Q: With `C[C@]12Cc3cn4c(nc3C=C1CCC1C2CC[C@@]2(C)[C@H]1CC[C@@]2(O)C#N)nc1ccccc14` (some centres not stated) as the molecule, how does the Potency read?
A: Its Potency is “inactive”.

Target: Arylsulfatase A (Homo sapiens) (UniProt P15289)
Sequence (P15289 whole entry, looked up): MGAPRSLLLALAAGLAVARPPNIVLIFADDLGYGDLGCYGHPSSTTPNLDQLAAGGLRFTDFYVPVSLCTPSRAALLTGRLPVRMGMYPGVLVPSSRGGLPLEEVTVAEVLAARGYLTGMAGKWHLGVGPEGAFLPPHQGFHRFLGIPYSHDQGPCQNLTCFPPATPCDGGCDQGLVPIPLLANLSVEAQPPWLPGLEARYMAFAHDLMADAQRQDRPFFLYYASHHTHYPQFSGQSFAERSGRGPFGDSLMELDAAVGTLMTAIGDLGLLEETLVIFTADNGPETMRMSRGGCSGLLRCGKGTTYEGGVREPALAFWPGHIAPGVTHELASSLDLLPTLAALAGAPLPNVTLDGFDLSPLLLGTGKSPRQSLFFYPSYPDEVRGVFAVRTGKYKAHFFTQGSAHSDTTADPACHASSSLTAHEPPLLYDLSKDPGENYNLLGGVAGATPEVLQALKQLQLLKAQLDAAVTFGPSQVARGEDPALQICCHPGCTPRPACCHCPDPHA
Assay: qHTS screen for enhancers of Arylsulfatase A (ASA1): LOPAC Validation Assay (AID 720538)
Settings: ASA enzyme activity, LOPAC qHTS enhancer assay; series mostly up to 57.5 µM
How it was run: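 MLD patient fibroblasts (SV40, ASA-I179S), 1536-well; adhere 6 hrs; cpd 48h, 37 degree C, 5% CO2; pNCS 0.5mM final in lysis buffer, 14h RT; stop 1N NaOH final; fluor. Ex525/Em598.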

Q: For `CC(=O)OCC1=C(C(=O)O)N2C(=O)[C@@H](NC(=O)CCC[C@@H](N)C(=O)O)[C@H]2SC1`, which Potency is on record?
A: The Potency was “inactive”.

Q: For `CCCC[N+]1(C)C2CC(OC(=O)[C@H](CO)c3ccccc3)CC1C1OC12` (some centres not stated), which Potency is on record?
A: Its Potency is “inactive”.

Q: For `CN1CC[C@@]2(C)c3cc(OC(=O)Nc4ccccc4)ccc3N(C)[C@@H]12`, which Potency is on record?
A: Its Potency is “inactive”.

Q: With `Cc1sc2ccccc2c1CC1=NCCN1` as the molecule, how does the Potency read?
A: Its Potency is “inactive”.

Q: With `COc1ccc2c(c1)/C(=C/c1cnc[nH]1)C(=O)N2` as the molecule, how does the Potency read?
A: Its Potency is “inactive”.

Q: Which Potency does the source give for `C=CCN1C[C@@H](C)N([C@H](c2ccc(C(=O)N(CC)CC)cc2)c2cccc(OC)c2)C[C@@H]1C` here?
A: Its Potency is “inactive”.

Q: With `Cc1o[nH]c(=O)c1CC(N)C(=O)O` (configuration not stated) as the molecule, how does the Potency read?
A: The Potency was “inactive”.

Q: Which Potency does the source give for `NC(N)=Nc1ccc2[nH]c3c(c2c1)C[C@@]1(O)[C@H]2Cc4ccc(O)c5c4[C@@]1(CCN2CC1CC1)[C@H]3O5` here?
A: The Potency was “inactive”.

Q: With `O=S1(=O)N(CCN2CC=C(c3c[nH]c4cc(F)ccc34)CC2)c2cccc3c2N1CCC3` as the molecule, how does the Potency read?
A: The Potency was “inactive”.

Q: Which Potency does the source give for `CC(C)(C)c1o[nH]c(=O)c1CC(N)C(=O)O` (configuration not stated) here?
A: Its Potency is “inactive”.

Q: Which Potency does the source give for `COc1ccc2c(c1O)-c1cccc3c1[C@@H](C2)N(C)CC3` here?
A: The Potency was “inactive”.

Q: Which Potency does the source give for `CCOC(=O)c1ncn2c1[C@@H]1CCCN1C(=O)c1cc(OC)ccc1-2` here?
A: The Potency was “inactive”.

Q: Which Potency does the source give for `C[N+]1(C)CCN(c2ccccc2)CC1` here?
A: The Potency was “inactive”.

Q: For `CCCn1c(C)c(C(=O)c2ccc3ccccc3c2)c2ccccc21`, which Potency is on record?
A: The Potency was “inactive”.

Q: Which Potency does the source give for `CCCN(CCC)CCc1c[nH]c2ccc(C(N)=O)cc12` here?
A: The Potency was “inactive”.

Q: For `NCCCP(=O)(O)O`, which Potency is on record?
A: The Potency was “inactive”.

Q: With `CN1C2CCC1CC(OC(c1ccccc1)c1ccccc1N)C2` (configuration not stated) as the molecule, how does the Potency read?
A: Its Potency is “inactive”.

Q: Which Potency does the source give for `CCS(=O)(=O)Nc1cccc(C(=C2CCCCC2)c2cnc[nH]2)c1` here?
A: Its Potency is “inactive”.

Q: For `CN(C(=O)Cc1ccc(Cl)c(Cl)c1)C(CN1CCCC1)c1cccc(OCC(=O)O)c1` (configuration not stated), which Potency is on record?
A: The Potency was “inactive”.

Q: For `Cc1[nH]c2ccc(O)cc2c1CCN`, which Potency is on record?
A: Its Potency is “inactive”.

Q: For `OCc1cnc[nH]1`, which Potency is on record?
A: Its Potency is “inactive”.

Q: For `CC(C)[C@@]1(NC(=O)[C@@H]2C[C@@H]3c4cccc5[nH]cc(c45)C[C@H]3N(C)C2)O[C@@]2(O)[C@@H]3CCCN3C(=O)[C@H](Cc3ccccc3)N2C1=O`, which Potency is on record?
A: Its Potency is “inactive”.

Q: Which Potency does the source give for `C[C@H](Cc1ccc2c(c1)OC(C(=O)O)(C(=O)O)O2)NC[C@H](O)c1cccc(Cl)c1` here?
A: Its Potency is “inactive”.

Q: Which Potency does the source give for `Ic1ccccc1CNC1C2CCN(CC2)C1C(c1ccccc1)c1ccccc1` (configuration not stated) here?
A: Its Potency is “inactive”.

Q: Which Potency does the source give for `C[C@]12Cc3cn4c(nc3C=C1CCC1C2CC[C@@]2(C)[C@H]1CC[C@@]2(O)C#N)nc1ccccc14` (some centres not stated) here?
A: The Potency was “inactive”.

Test system: not listed separately
Assay: qHTS for compounds that reverse cellular toxicity of Amyloid beta (A-beta) peptide in yeast: LOPAC Validation Assay (AID 720559)
Settings: yeast expressing A-beta; series mostly up to 46.1 µM
How it was run: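 Medium dispensed, compounds pinned, A-beta yeast suspension added; plates held at 30 C for 48 hr; absorbance measured at 600 nm to gauge growth; values scaled between DMSO and FeCl3/clioquinol (equimolar) controls.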

Q: With `CC(=O)OCC1=C(C(=O)O)N2C(=O)[C@@H](NC(=O)CCC[C@@H](N)C(=O)O)[C@H]2SC1` as the molecule, how does the outcome read?
A: Its outcome is “inactive”.

Q: With `CCCC[N+]1(C)C2CC(OC(=O)[C@H](CO)c3ccccc3)CC1C1OC12` (some centres not stated) as the molecule, how does the outcome read?
A: Its outcome is “inactive”.

Q: Which outcome does the source give for `CN1CC[C@@]2(C)c3cc(OC(=O)Nc4ccccc4)ccc3N(C)[C@@H]12` here?
A: The outcome was “inactive”.

Q: With `N[C@@H](Cn1oc(=O)[nH]c1=O)C(=O)O` as the molecule, how does the outcome read?
A: The outcome was “inactive”.

Q: With `Cc1sc2ccccc2c1CC1=NCCN1` as the molecule, how does the outcome read?
A: Its outcome is “inactive”.

Q: For `COc1ccc2c(c1)/C(=C/c1cnc[nH]1)C(=O)N2`, which outcome is on record?
A: Its outcome is “inactive”.

Q: Which outcome does the source give for `C=CCN1C[C@@H](C)N([C@H](c2ccc(C(=O)N(CC)CC)cc2)c2cccc(OC)c2)C[C@@H]1C` here?
A: Its outcome is “inactive”.

Q: For `Cc1o[nH]c(=O)c1CC(N)C(=O)O` (configuration not stated), which outcome is on record?
A: The outcome was “inactive”.

Q: Which outcome does the source give for `NC(N)=Nc1ccc2[nH]c3c(c2c1)C[C@@]1(O)[C@H]2Cc4ccc(O)c5c4[C@@]1(CCN2CC1CC1)[C@H]3O5` here?
A: The outcome was “inactive”.

Q: Which outcome does the source give for `O=S1(=O)N(CCN2CC=C(c3c[nH]c4cc(F)ccc34)CC2)c2cccc3c2N1CCC3` here?
A: The outcome was “inactive”.

Q: With `CC(N)[C@H](O)c1ccc(O)c(O)c1` (some centres not stated) as the molecule, how does the outcome read?
A: The outcome was “inactive”.

Q: With `CCCN(CCC)[C@H]1CCc2c(F)ccc(O)c2C1` as the molecule, how does the outcome read?
A: The outcome was “inactive”.

Q: For `CC(N)c1cccc(Cl)c1Cl` (configuration not stated), which outcome is on record?
A: The outcome was “inactive”.

Q: With `CC(C)(C)c1o[nH]c(=O)c1CC(N)C(=O)O` (configuration not stated) as the molecule, how does the outcome read?
A: The outcome was “inactive”.

Q: Which outcome does the source give for `O=[N+]([O-])/C=C/c1ccc2c(c1)OCO2` here?
A: Its outcome is “inactive”.

Q: For `CCCN(CCC)CCc1ccc(O)c(O)c1`, which outcome is on record?
A: The outcome was “inactive”.

Q: For `COc1ccc2c(c1O)-c1cccc3c1[C@@H](C2)N(C)CC3`, which outcome is on record?
A: The outcome was “inactive”.

Q: Which outcome does the source give for `CCOC(=O)c1ncn2c1[C@@H]1CCCN1C(=O)c1cc(OC)ccc1-2` here?
A: Its outcome is “inactive”.

Q: For `C[N+]1(C)CCN(c2ccccc2)CC1`, which outcome is on record?
A: The outcome was “inactive”.

Q: For `CCCn1c(C)c(C(=O)c2ccc3ccccc3c2)c2ccccc21`, which outcome is on record?
A: The outcome was “inactive”.

Q: Which outcome does the source give for `C=CCN1CCc2cccc3c2[C@H]1Cc1ccc(O)c(O)c1-3` here?
A: Its outcome is “inactive”.

Q: Which outcome does the source give for `CCCN(CCC)CCc1c[nH]c2ccc(C(N)=O)cc12` here?
A: The outcome was “inactive”.

Q: For `NCCCP(=O)(O)O`, which outcome is on record?
A: Its outcome is “inactive”.

Q: Which outcome does the source give for `Clc1ccc(N2CC3CCC(C2)N3)nn1` here?
A: Its outcome is “inactive”.

Q: Which outcome does the source give for `CN1C2CCC1CC(OC(c1ccccc1)c1ccccc1N)C2` (configuration not stated) here?
A: Its outcome is “inactive”.

Q: For `CCS(=O)(=O)Nc1cccc(C(=C2CCCCC2)c2cnc[nH]2)c1`, which outcome is on record?
A: Its outcome is “inactive”.

Q: For `CN(C(=O)Cc1ccc(Cl)c(Cl)c1)C(CN1CCCC1)c1cccc(OCC(=O)O)c1` (configuration not stated), which outcome is on record?
A: The outcome was “inactive”.

Q: For `Cc1[nH]c2ccc(O)cc2c1CCN`, which outcome is on record?
A: Its outcome is “inactive”.

Q: With `OCc1cnc[nH]1` as the molecule, how does the outcome read?
A: The outcome was “inactive”.

Q: For `CC(C)[C@@]1(NC(=O)[C@@H]2C[C@@H]3c4cccc5[nH]cc(c45)C[C@H]3N(C)C2)O[C@@]2(O)[C@@H]3CCCN3C(=O)[C@H](Cc3ccccc3)N2C1=O`, which outcome is on record?
A: The outcome was “inactive”.

Q: With `C[C@H](Cc1ccc2c(c1)OC(C(=O)O)(C(=O)O)O2)NC[C@H](O)c1cccc(Cl)c1` as the molecule, how does the outcome read?
A: The outcome was “inactive”.

Q: Which outcome does the source give for `CCCN1CCc2cc(O)cc3c2[C@H]1Cc1ccc(O)c(O)c1-3` here?
A: Its outcome is “inactive”.

Q: With `CCNC(=O)[C@H]1O[C@@H](n2cnc3c(N)ncnc32)[C@H](O)[C@@H]1O` as the molecule, how does the outcome read?
A: Its outcome is “inactive”.

Q: For `Ic1ccccc1CNC1C2CCN(CC2)C1C(c1ccccc1)c1ccccc1` (configuration not stated), which outcome is on record?
A: Its outcome is “inactive”.

Q: For `C[C@]12Cc3cn4c(nc3C=C1CCC1C2CC[C@@]2(C)[C@H]1CC[C@@]2(O)C#N)nc1ccccc14` (some centres not stated), which outcome is on record?
A: Its outcome is “inactive”.
